Reference: PubChem BioAssay (NCI)
This is part of a sample that, as a whole, favours compounds with a hit. Of some 83,000 tested, about 20% had one in any assay.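 Values shown are percent growth following 48 h exposure of cells in 96-well plates to a single concentration of compound; below 10 was considered active.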 Values without a mark were called inactive. The source made the active and inactive calls.

What was measured:
Test in all cases: NCI-60 one-dose screen, 48 h (100 = growth as untreated, 0 = no growth, -100 = all killed)
OVCAR-8 ovarian = settings: 10 µM unless noted
OVCAR-5 ovarian = settings: 10 µM unless noted
OVCAR-4 ovarian = settings: 10 µM unless noted
SK-OV-3 ovarian = settings: 10 µM unless noted
OVCAR-3 ovarian = settings: 10 µM unless noted
HS 578T breast = settings: 10 µM
NCI/ADR-RES ovarian = settings: 10 µM unless noted
T-47D breast = settings: 10 µM unless noted
BT-549 breast = settings: 10 µM unless noted
MDA-MB-435 melanoma = settings: 10 µM unless noted
SW-620 colon = settings: 10 µM unless noted
MCF7 breast = settings: 10 µM unless noted
HCT-116 colon = settings: 10 µM unless noted
HCC-2998 colon = settings: 10 µM unless noted
KM12 colon = settings: 10 µM unless noted
RPMI-8226 leukemia = settings: 10 µM unless noted
IGROV1 ovarian = settings: 10 µM unless noted

Row | SMILES | growth (OVCAR-8 ovarian) | growth (OVCAR-5 ovarian) | growth (OVCAR-4 ovarian) | growth (SK-OV-3 ovarian) | growth (OVCAR-3 ovarian) | growth (HS 578T breast) | growth (NCI/ADR-RES ovarian) | growth (T-47D breast) | growth (BT-549 breast) | growth (MDA-MB-435 melanoma) | growth (SW-620 colon) | growth (MCF7 breast) | growth (HCT-116 colon) | growth (HCC-2998 colon) | growth (KM12 colon) | growth (RPMI-8226 leukemia) | growth (IGROV1 ovarian)
1 | Nc1cc2nc3ccccc3oc-2cc1=O | 58.4% | 81.6% | 69.6% | 92.4% | 10.1% | -38.3% (active) | 60.6% | 69.9% | -47.1% (active) | -88% (active) | 11.6% | 9.47% (active) | 45.1% | 79.4% | 32.4% | – | –
2 | Cc1ccc(N2C3c4ccccc4N(S(=O)(=O)c4ccc(C)cc4)C2c2ccccc2N3S(=O)(=O)c2ccc(C)cc2)cc1 | 88.9% | 105% | – | 106% | 107% | 99.5% | – | 93.2% | 115% | 99.9% | 96.6% | 88.5% | 121% | 115% | 95.4% | 93.1% | 107%
3 | O=[N+]([O-])c1cc(F)c2cccnc2c1O | 88.8% | 105% | 102% | 97.4% | 111% | 105% | 92.9% | 99.5% | – | 102% | 87.4% | 94.7% | 95.8% | 96.2% | 111% | – | 3.74% (active)
4 | N#Cc1c(NN)n(C2OC(CO)C(O)C2O)c2ncnc(N)c12 (stereo not given) | 0.0898% (active) | 17% | 14% | 2.07% (active) | -42.3% (active) | 9.12% (active) | 6.9% (active) | -14.9% (active) | – | -15.5% (active) | -15.6% (active) | -11.2% (active) | 2.09% (active) | -9.45% (active) | 1.94% (active) | – | -65.7% (active)
5 | C=CCn1c(SCC(=O)Nc2ccc(C(=O)/C=C/c3ccccc3)cc2)nnc1-c1ccc(OC)c(OC)c1 | 78.5% | 108% | – | 93.4% | 78.1% | 96.4% | 80.1% | 50.6% | 59.5% | 69.3% | 100% | – | -91.7% (active) | 85.3% | 57.3% | 2.52% (active) | 81.6%
6 | CC1CCN(Cc2ccc(NC(=O)c3cc4ccc5cccnc5c4[nH]3)cc2)CC1 | 34.1% | 51.8% | 66.5% | 12.7% | -14.3% (active) | – | – | 38.4% | 42.8% | -67.6% (active) | 28.1% | 27.2% | 13.6% | 17.5% | 15.1% | 19.8% | 46.7%
7 | Cc1ccc(O)c(Cc2ccccc2)c1 | 102% | 104% | 108% | 110% | 100% | 91.3% | 99.7% | 101% | 92.4% | 107% | 98.4% | 114% | 98% | 102% | 103% | – | 132%
8 | CCC(=O)NC(O)C(Cl)(Cl)C(C)Cl (stereo not given) | 98.1% | 105% | – | 107% | 105% | – | 96.3% | 85.4% | – | 96.8% | 105% | 90.3% | 103% | 101% | 103% | 105% | 99.6%
9 | O=C(Nc1ccc(Oc2ccc(NC(=O)Nc3ccccc3Cl)cc2)cc1)Nc1ccccc1Cl | 56.1% | 101% | 29.7% | 76.5% | -38.3% (active) | 34.5% | 70.3% | 45.3% | – | 48.8% | 51.7% | 44.1% | 29.2% | 80.4% | 40.8% | – | -62.3% (active)
